# Laboratory results reported in PubChem BioAssay AID1347434 (National Center for Advancing Translational Sciences (NCATS), 2020).
# Screen size: about 1,200 compounds; about 30 (2%) were called active. About 23% were inconclusive and are not listed. The call rests on the fitted dose curve; in most records, active means well fitted inhibition curve with a large enough effect; inconclusive means small, poorly fitted or top-dose-only effect; inactive means flat fitted curve, though single readings scatter. The entries come from a sample that favours actives as a whole.
# Biological target: Single-stranded DNA cytosine deaminase (Homo sapiens) (UniProt Q9GZX7)
# Test: Confirmatory qHTS assay for inhibitors of Activation Induced Cytidine Deaminase (AID): AID signals
# Conditions: recombinant AID, FRET deamination/UDG coupled fluorescence, 4 h; series mostly up to 115 µM; activity, negative = inhibition: at the top concentration
# Description: Assay Provider (PI) Patricia Gearhart Ph.D. National Institute on Aging National Institute of Health (NIH), Bethesda, MD Assay Provider (PI) Rahul Kohli Ph.D. Perelman School of Medicine University of Pennsylvania, Philadelphia, PA Activation-Induced Deaminase (AID) is a cytosine deaminase which converts cytosine into uracil within stretches of ssDNA. The presence of uracil in DNA initiates a cascade of mutagenic DNA repair to introduce point mutations and DNA double strand breaks. Specific targeting of AID to the immunoglobulin heavy chain loci (Igh) promotes mutagenesis in the antibody variable region for somatic hypermutation (SHM) or switch regions leading to class switch recombination (CSR). However, AID also plays a role in accumulating unnecessary mutations across the genome. Mis-targeting of AID results in the initiation of tumor development and leads to greater drug resistance among cancer cells when continually expressed. To identify an AID inhibitor, a small molecule library will be screened in collaboration with NCATS core facility at NIH. To confirm biological function, inhibitors will be examined in an in vitro murine B-cell activation assay and subsequent secondary validation screens. Top molecules will be further screened to identify inhibitory efficacy against a wild type primary splenocytes assay. Using these approaches, we hope to identify a small molecule with great efficacy and low toxicity for use as a molecular probe to further characterize AID's intricacies, or even as a therapeutic. A FRET based analysis of cytosine deamination, was developed to identify potential inhibitors of AID catalytic activity. This screen has two signal output, Read 1 evaluates the AID inhibition response. The second readout (Read 2) evaluates UDG response and is uses as a counterscreen to exclude false positive inhibitors. Inhibition in AID and inactivity in the UDG signal is the desired outcome for this assay.
# PROTOCOL TABLE SEQUENCE No. (e.g., 1, 2, 3, etc.); […] (e.g., Cells, Incubation, Reagent, etc.); VALUE; DESCRIPTION 1a; Reagent; 3 uL; [4/3x] 1 uM AID/2.67 U/mL UDG 1b; Reagent; 3 uL; 2 U/mL UDG 1c; Reagent; 3 uL; 1 uM AID 2a; Compound; 46 nL; Follow-up plates (0.64 uM - 10 mM) 2b; Control; 46 nL; ATA (16.4 nM - 10 mM) 3; Time; 10 min; incubation at room temperature 4; Reagents; 1 uL; [4x] 250 nM DJC20 / 250 nM DJC23 [Substrate] 5; Time; 4 hr; incubation at room temperature 6; Reagent; 4 uL; [2x] 250 mM NaOH 7; Time; 15 sec; centrifuge at 1000 rpm 8; Time; 30 min; incubation at room temperature 9a; Detection; fluorescence (Read 1: AID); EnVision (PerkinElmer) plate reader, 540 excitation and 590 emission filters 9b; Detection; fluorescence (Read 2: UDG); EnVision (PerkinElmer) plate reader, 560 excitation and 665 emission filters NOTES (numbers refer to sequence above) 1a; Reagents were dispensed in a medium-binding black solid-bottom Greiner plates (789176F) using a BioRptr liquid dispenser. Dispense 3 uL of [4/3x] 1 uM AID (provided by Kohli lab) and [4/3x] 2 U/mL UDG (NEB M0280L) into columns 1, 2, 5 to 48. 1b; Dispense 3 uL of [4/3x] 2 U/mL UDG into column 3. 1c; Dispense 3 uL of [4/3x] 1 uM AID into column 4. 2a; Compound ([…] [uM]: 0.64; 3.2; 16; 80; 400; 2,000; 10,000; 20,000) double pin-transferred (Dip Factor = 2) using the Kalypsys (Wako USA) pintool equipped with a 1536 pinhead for a final concentration range of 7.32 nM - 114 uM. 2b; 10 mM Aurintricarboxylic Acid (Sigma A1895) (ATA, 8-point, n = 2, 1:2.5 dilution in column 2) double pin-transferred (Dip Factor = 2) using the Kalypsys (Wako USA) pintool equipped with a 1536 pinhead for a [final] range of 186 nM - 114 uM. 3; Room temperature incubation. 4; Dispense 1 uL of substrate mixture from the Kohli lab [4x] […] DJC20 and [4x] 250 nM DJC23 into columns 1 to 48 . 5; Room temperature incubation. 6; Dispense 4 uL of […] [2x] 250 mM NaOH into columns 1 to 48. 7; Centrifugation step to remove bubbles. […]
# On the % scale 0 is the no-effect control and ±100 the full control effect; potency means the concentration at half of the fitted maximal effect.
# Single-stranded DNA cytosine deaminase (Homo sapiens), sequence (Q9GZX7 whole entry, looked up): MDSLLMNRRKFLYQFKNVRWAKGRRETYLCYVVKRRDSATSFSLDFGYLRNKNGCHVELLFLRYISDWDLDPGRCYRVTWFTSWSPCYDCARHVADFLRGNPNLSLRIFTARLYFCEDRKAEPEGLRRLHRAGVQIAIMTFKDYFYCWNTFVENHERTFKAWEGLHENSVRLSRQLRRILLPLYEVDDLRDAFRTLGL
SMILES,Potency,"activity, negative = inhibition"
Cc1ccccc1CN1C(=O)CN=C(c2ccccc2)c2cc(Cl)ccc21,,-6.78% (inactive)
CC(=O)c1c(O)c(C)c(O)c(Cc2c(O)c3c(c(C(=O)/C=C/c4ccccc4)c2O)OC(C)(C)C=C3)c1O,14.1 µM (active),
CN1CC[C@@]2(C)c3cc(O)ccc3N(C)C12 (stereo partly specified),22.4 µM (active),
Cc1cccc(CN2C(=O)CN=C(c3ccccc3)c3cc(Cl)ccc32)c1,,-12.3% (inactive)
COc1cc(C(c2c(O)c3ccccc3oc2=O)c2c(C)n(C)n(-c3ccccc3)c2=O)ccc1O (stereo unspecified),,12% (inactive)
NCC(O)c1cc(O)c(O)cc1F (stereo unspecified),,25.8% (inactive)
Cc1ccccc1CN1C(=O)C(C)N=C(c2ccccc2)c2ccccc21 (stereo unspecified),,-4.23% (inactive)
NC(Cc1cc(O)c(O)cc1O)C(=O)O (stereo unspecified),22.4 µM (active),
Cc1c(C(c2ccc(Cl)cc2Cl)c2c(O)c3ccccc3oc2=O)c(=O)n(-c2ccccc2)n1C (stereo unspecified),,-5.38% (inactive)
CCCC1=Nc2cc(C(=O)NCCCN(CC)CC)ccc2Sc2ccccc21,,1.24% (inactive)
Cc1ccc(NC(=O)N(Cc2ccc3c(c2)OCO3)C2CCN(Cc3ccccc3)CC2)cc1C,,-20.4% (inactive)
COc1ccc2c(c[n+](C)c3c4cc5c(cc4ccc23)OCO5)c1OC,17.8 µM (active),
O=C(Nc1cc(C(F)(F)F)cc(C(F)(F)F)c1)c1cccn(Cc2ccccc2Cl)c1=O,,-4.96% (inactive)
Cc1cccc(-c2nc(CN3C(=O)CN=C(c4ccccc4)c4ccccc43)c(C)o2)c1,,-12% (inactive)
O=S1(=O)N(CCN2CC=C(c3c[nH]c4cc(F)ccc34)CC2)c2cccc3c2N1CCC3,,8.33% (inactive)
O=C(c1ccc2c(c1)N(Cc1ccc(F)cc1)C(=O)c1ccccc1S2)N1CCC2(CC1)OCCO2,,-3.59% (inactive)
